Results reported in PubChem BioAssay (NCI).
“And” between values parts separate entries of the source, which are not always exact repeats. Identical values can stand only once. This is part of a sample that, as a whole, favours compounds with a hit. Of some 83,000 tested, about 20% had one in any assay.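 48-hour exposure, single concentration, 96-well plates; percent growth endpoint where 0 means no net growth. Active: below 10.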 The source made the active and inactive calls.

How the values were obtained:
Assay in all cases: NCI-60 one-dose screen, 48 h (100 = growth as untreated, 0 = no growth, -100 = all killed)
Details in all cases: 10 µM unless noted
MOLT-4 leukemia = tested on: MOLT-4 leukemia
SR leukemia = tested on: SR leukemia
RPMI-8226 leukemia = tested on: RPMI-8226 leukemia
OVCAR-8 ovarian = tested on: OVCAR-8 ovarian
OVCAR-5 ovarian = tested on: OVCAR-5 ovarian
OVCAR-4 ovarian = tested on: OVCAR-4 ovarian
SK-OV-3 ovarian = tested on: SK-OV-3 ovarian
IGROV1 ovarian = tested on: IGROV1 ovarian
OVCAR-3 ovarian = tested on: OVCAR-3 ovarian
HS 578T breast = tested on: HS 578T breast
T-47D breast = tested on: T-47D breast
BT-549 breast = tested on: BT-549 breast
MDA-MB-435 melanoma = tested on: MDA-MB-435 melanoma
SW-620 colon = tested on: SW-620 colon
MCF7 breast = tested on: MCF7 breast
HCT-116 colon = tested on: HCT-116 colon
HCC-2998 colon = tested on: HCC-2998 colon
KM12 colon = tested on: KM12 colon
NCI/ADR-RES ovarian = tested on: NCI/ADR-RES ovarian

Measured: growth

COc1ccc2c(c1)C1(C)CCN(C)CC(C1)C2O (configuration not stated)
inactive: MOLT-4 leukemia 94.1% | SR leukemia 94.2% | RPMI-8226 leukemia 98.7% | OVCAR-8 ovarian 101% | OVCAR-5 ovarian 99.3% | OVCAR-4 ovarian 103% | SK-OV-3 ovarian 107% | IGROV1 ovarian 86.9% | OVCAR-3 ovarian 109% | HS 578T breast 116% | T-47D breast 95.2% | BT-549 breast 98.2% | MDA-MB-435 melanoma 105% | SW-620 colon 101% | MCF7 breast 96% | HCT-116 colon 97.8% | HCC-2998 colon 89.9% | KM12 colon 102%

C[N+]1(CC#CC[N+]2(C)CCCC2)CCCC1
inactive: MOLT-4 leukemia 103% | SR leukemia 96.7% | RPMI-8226 leukemia 109% | OVCAR-8 ovarian 111% | OVCAR-5 ovarian 101% | OVCAR-4 ovarian 105% | SK-OV-3 ovarian 98.3% | IGROV1 ovarian 105% | OVCAR-3 ovarian 102% | HS 578T breast 107% | T-47D breast 108% | BT-549 breast 101% | MDA-MB-435 melanoma 104% | SW-620 colon 107% | MCF7 breast 95.5% | HCT-116 colon 98.4% | KM12 colon 102%

O=S(=O)(F)c1cccc(Cl)c1C[P+](c1ccccc1)(c1ccccc1)c1ccccc1
inactive: MOLT-4 leukemia 112% | SR leukemia 95.3% | RPMI-8226 leukemia 74.1% | OVCAR-8 ovarian 84.3% | OVCAR-5 ovarian 94.8% | OVCAR-4 ovarian 90.2% | SK-OV-3 ovarian 89.2% | IGROV1 ovarian 85.4% | OVCAR-3 ovarian 96.5% | HS 578T breast 103% | NCI/ADR-RES ovarian 109% | BT-549 breast 106% | MDA-MB-435 melanoma 84.4% | SW-620 colon 100% | MCF7 breast 103% | HCT-116 colon 92.4% | HCC-2998 colon 99.4% | KM12 colon 102%

O=[N+]([O-])c1c(Cl)cc(Cl)c([N+](=O)[O-])c1Cl
inactive: MOLT-4 leukemia 80.8% | SR leukemia 69% | RPMI-8226 leukemia 90.2% | OVCAR-8 ovarian 94.7% | OVCAR-5 ovarian 115% | OVCAR-4 ovarian 112% | SK-OV-3 ovarian 111% | IGROV1 ovarian 100% | OVCAR-3 ovarian 78.3% | HS 578T breast 109% | NCI/ADR-RES ovarian 103% | BT-549 breast 114% | SW-620 colon 65.6% | MCF7 breast 45.9% | HCT-116 colon 88.5%
active: KM12 colon -2.82%

CC1(C)CN=C(NN=C(/C=C/c2ccc(C(F)(F)F)cc2)/C=C/c2ccc(C(F)(F)F)cc2)NC1
inactive: IGROV1 ovarian 22%
active: MOLT-4 leukemia -59.1% | SR leukemia -57% | RPMI-8226 leukemia -26.8% | OVCAR-8 ovarian -64% | OVCAR-5 ovarian -87.5% | OVCAR-4 ovarian -92.3% | SK-OV-3 ovarian -7.65% | OVCAR-3 ovarian -88% | HS 578T breast -38% | NCI/ADR-RES ovarian -68.4% | BT-549 breast -16.8% | MDA-MB-435 melanoma -83.6% | SW-620 colon -52.6% | MCF7 breast -99.5% | HCT-116 colon -85.8% | KM12 colon -86.8%

CCCCOC(N)=O
inactive: MOLT-4 leukemia 96.8% | SR leukemia 96.1% | RPMI-8226 leukemia 114% | OVCAR-8 ovarian 98% | OVCAR-5 ovarian 110% | OVCAR-4 ovarian 106% | SK-OV-3 ovarian 100% | IGROV1 ovarian 113% | OVCAR-3 ovarian 109% | HS 578T breast 110% | NCI/ADR-RES ovarian 106% | T-47D breast 102% | MDA-MB-435 melanoma 110% | SW-620 colon 113% | MCF7 breast 114% | HCT-116 colon 98.4% | KM12 colon 106%

COc1ccn(C)c(=O)c1C#N
inactive: MOLT-4 leukemia 106% | SR leukemia 90% | RPMI-8226 leukemia 102% | OVCAR-8 ovarian 96.3% | OVCAR-5 ovarian 105% | OVCAR-4 ovarian 114% | SK-OV-3 ovarian 91.9% | IGROV1 ovarian 98.7% | OVCAR-3 ovarian 93.8% | HS 578T breast 105% | T-47D breast 81.6% | BT-549 breast 103% | SW-620 colon 94.1% | MCF7 breast 93% | HCT-116 colon 97% | HCC-2998 colon 101% | KM12 colon 96.6%

CC[CH2][Sn]([Cl])([Cl])[CH2]CC.Oc1ccccc1C=NCCN=Cc1ccccc1O
active: RPMI-8226 leukemia -24.1% and -10.1% | T-47D breast -86.4% and -71%
inactive: MOLT-4 leukemia 40.2% and 12.6% | SR leukemia 24.8% and 21.8% | OVCAR-8 ovarian 87.8% and 72.5% | OVCAR-5 ovarian 97.1% and 84.2% | OVCAR-4 ovarian 69.6% | SK-OV-3 ovarian 109% and 92.2% | IGROV1 ovarian 74.1% and 61.9% | OVCAR-3 ovarian 86.8% and 44.3% | HS 578T breast 77.7% and 48.6% | NCI/ADR-RES ovarian 90.7% and 91.1% | BT-549 breast 72.7% and 37.4% | MCF7 breast 21.9% and 17.1% | HCT-116 colon 66.2% and 60.3% | HCC-2998 colon 66.5% and 52.5% | KM12 colon 88.4% and 79.7%
